{"source": "PubChem BioAssay (NCI)", "note": "About 79,000 compounds went through this panel and 15% of them were active in at least one assay; those are over-represented in the sample as a whole. Values without a mark were called inactive. Calls of active or inactive are those of the source. Cut-off read from the data, not from the text of the source: active = growth inhibition above about 70%; inactive = the rest. Where a SMILES comes first, the peptide text is derived from it. Bridges are numbered along the chain shown (N, C = ends). The star is where a group is joined. Cbz = O=C(OCc1ccccc1)*; OBn = c1ccc(CO*)cc1"}
{"experiment": "NCI Yeast Anticancer Drug Screen. Data for the sgs1 mgt1 strain (AID 161);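 note: 0% = growth of cultures given vehicle only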", "conditions": "S. cerevisiae sgs1 mgt1 strain, at 50.0 µM, active compounds read high", "how_it_was_run": "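Read-out: growth inhibition vs vehicle controls. Cells: mutant yeast strain deficient in DNA damage repair.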", "units": {"growth inhibition": "%"}}
{"smiles": "COC(=O)C1CCC(=O)NCCCCC(NC(=O)C(CC(=O)OCc2ccccc2)NC(=O)OCc2ccccc2)C(=O)N1", "note": "(stereo not drawn) (Cbz-Asp(OBn)-Lys-Glu-OMe; lactam 2-3; configuration not given here)", "growth inhibition": 23.3}
{"smiles": "O=C(O)C(c1ccccc1)C(F)(F)F", "note": "(stereo not given)", "growth inhibition": 2.45}
{"smiles": "COc1cc(/C=C/C(=O)N[C@@H]2C(=O)N3[C@@H]2SC(C)(C)[C@@H]3C(=O)O)cc(OC)c1OC", "growth inhibition": -34.8}
{"smiles": "CC1=NN(c2nc(N)nc(CSc3cc(Cl)c(C)cc3S(N)(=O)=O)n2)C(C)(C)C1", "growth inhibition": 12.2}
{"smiles": "O=C(Oc1ccc(Cl)cc1)c1ccccc1", "growth inhibition": -1.65}
{"smiles": "COC(=O)C1=CCOc2c1c(C(=O)OC)nn2C", "growth inhibition": -2.4}
{"smiles": "C/C=C/C(=O)NN", "growth inhibition": -4.65}
{"smiles": "C=C(NC(C)=O)C(=O)O", "growth inhibition": -11}
{"smiles": "O=C1c2ccccc2C(=O)c2c1nnn2-c1ccccc1", "growth inhibition": 21.2}
{"smiles": "CC1=C(c2ccccc2)CON(c2ccccc2)C1", "growth inhibition": -9.2}
{"smiles": "CC(C)(C)N=Cc1ccccc1[O-].CC(C)(C)N=Cc1ccccc1[O-].[Co+2]", "growth inhibition": -14.5}
{"smiles": "Cc1c(C)c(O)c(C)c(C)c1O", "growth inhibition": -4.85}
{"smiles": "NC(N)=NS(=O)(=O)c1ccc(NC(=O)c2cccc3c(N)c4ccccc4nc23)cc1", "growth inhibition": -0.2}
{"smiles": "O=C(NO)/C(CC(=O)c1ccc(O)cc1)=N\\O", "growth inhibition": -6.9}
{"smiles": "C/C(=N\\N(C)/C=N/S(C)(=O)=O)c1ccccc1", "growth inhibition": 24.5}
{"smiles": "O=C(O)C#Cc1ccccc1", "growth inhibition": -1.8}
{"smiles": "O=C(NCc1ccccc1)NCc1ccccc1", "growth inhibition": -2.5}
{"smiles": "CN1CCCCC1CCN1CCCCC1", "note": "(stereo not given)", "growth inhibition": -7.8}
{"smiles": "O=c1cnc(=O)[nH][nH]1", "growth inhibition": -7}
{"smiles": "COc1ccc(-n2nnnc2C2(Nc3ccccc3)CCN(Cc3ccccc3)CC2)cc1", "growth inhibition": -1.4}
{"experiment": "NCI Yeast Anticancer Drug Screen. Data for the cln2 rad14 strain (AID 165);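 note: 0% = growth equal to vehicle treated cultures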", "conditions": "S. cerevisiae cln2 rad14 strain, at 50.0 µM, active compounds read high", "how_it_was_run": "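cln2 rad14 yeast strain; compound exposure; growth inhibition read vs vehicle controls.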"}
{"smiles": "CSC(=Nc1nnc(-c2ccc([N+](=O)[O-])cc2)s1)SC", "growth inhibition": "-11.6%"}
{"smiles": "BrCCCOc1ccccc1Br", "growth inhibition": "-32.1%"}
{"smiles": "Clc1cccc(NNc2cccc(Cl)c2)c1", "growth inhibition": "-66.2%"}
{"smiles": "CCCCCCCCCCCCCCCC(=O)OCC(=O)O", "growth inhibition": "10.3%"}
{"smiles": "O=C1CSC(=O)N1", "growth inhibition": "-32.8%"}
{"smiles": "CC(C)OC(=O)Nc1ccc(F)c(F)c1", "growth inhibition": "-2.8%"}
{"smiles": "CC(C)CN1CC(C)C(=O)NC1=O", "note": "(stereo not given)", "growth inhibition": "3.85%"}
{"smiles": "COc1ccc2cc(C(=O)CCC(=O)O)ccc2c1", "growth inhibition": "-21.3%"}
{"smiles": "CC(C)C1NC(C(=O)O)C(C)(C)S1", "note": "(stereo not given)", "growth inhibition": "4.05%"}
{"smiles": "CCCc1c(Cl)nc(Cl)nc1Cl", "growth inhibition": "-54.8%"}
{"smiles": "O=C1C(N=Nc2ccccc2)Sc2nc3ccccc3n21", "note": "(stereo not given)", "growth inhibition": "-52%"}
{"smiles": "CCOC(=O)CC(=O)CC", "growth inhibition": "7.55%"}
{"smiles": "CCOC(=O)c1c2ccc(/C=C/c3ccccn3)ccc-2c(C(=O)OCC)c1N", "growth inhibition": "13%"}
{"smiles": "CC(=O)NCC1(c2ccccc2)CCN(Cc2ccccc2)CC1", "growth inhibition": "5.7%"}
{"smiles": "O=C(Nc1ccccc1Cl)c1ccccc1O", "growth inhibition": "-48.6%"}
{"smiles": "BrCCCCCCCCCBr", "growth inhibition": "12.9%"}
{"smiles": "COc1ccc(Nc2nc(NNC(=O)Cc3ccccc3)nc(NNC(=O)c3ccncc3)n2)cc1", "growth inhibition": "19.2%"}
{"smiles": "CCN(CC)Cc1cc(C)c(O)c(N=Nc2cc(OC)c(N=Nc3ccc([N+](=O)[O-])cc3)cc2OC)c1C", "growth inhibition": "34.1%"}
{"smiles": "CCNC(=S)NC1CCCCC1", "growth inhibition": "-4.05%"}
{"smiles": "CC(=O)CC(=O)NCc1ccc2c(c1)OCO2", "growth inhibition": "3.75%"}
{"smiles": "COC(=O)C1CCC(=O)NCCCCC(NC(=O)C(CC(=O)OCc2ccccc2)NC(=O)OCc2ccccc2)C(=O)N1", "note": "(stereo not drawn) (Cbz-Asp(OBn)-Lys-Glu-OMe; lactam 2-3; configuration not given here)", "growth inhibition": "11.8%"}
{"smiles": "O=C(O)C(c1ccccc1)C(F)(F)F", "note": "(stereo not given)", "growth inhibition": "-10.4%"}
{"smiles": "COc1cc(/C=C/C(=O)N[C@@H]2C(=O)N3[C@@H]2SC(C)(C)[C@@H]3C(=O)O)cc(OC)c1OC", "growth inhibition": "10.1%"}
{"smiles": "CC1=NN(c2nc(N)nc(CSc3cc(Cl)c(C)cc3S(N)(=O)=O)n2)C(C)(C)C1", "growth inhibition": "-8.35%"}
{"smiles": "O=C(Oc1ccc(Cl)cc1)c1ccccc1", "growth inhibition": "2.25%"}
{"smiles": "COC(=O)C1=CCOc2c1c(C(=O)OC)nn2C", "growth inhibition": "6.1%"}
{"smiles": "C/C=C/C(=O)NN", "growth inhibition": "-21.2%"}
{"smiles": "C=C(NC(C)=O)C(=O)O", "growth inhibition": "4.5%"}
{"smiles": "O=C1c2ccccc2C(=O)c2c1nnn2-c1ccccc1", "growth inhibition": "-4.45%"}
{"smiles": "CC1=C(c2ccccc2)CON(c2ccccc2)C1", "growth inhibition": "-5.4%"}
{"smiles": "CC(C)(C)N=Cc1ccccc1[O-].CC(C)(C)N=Cc1ccccc1[O-].[Co+2]", "growth inhibition": "0.25%"}
{"smiles": "Cc1c(C)c(O)c(C)c(C)c1O", "growth inhibition": "-13.2%"}
{"smiles": "NC(N)=NS(=O)(=O)c1ccc(NC(=O)c2cccc3c(N)c4ccccc4nc23)cc1", "growth inhibition": "8.65%"}
{"smiles": "O=C(NO)/C(CC(=O)c1ccc(O)cc1)=N\\O", "growth inhibition": "-11.2%"}
{"smiles": "C/C(=N\\N(C)/C=N/S(C)(=O)=O)c1ccccc1", "growth inhibition": "74.5% (active)"}
{"smiles": "O=C(O)C#Cc1ccccc1", "growth inhibition": "2.6%"}
{"smiles": "O=C(NCc1ccccc1)NCc1ccccc1", "growth inhibition": "-13.8%"}
{"smiles": "CN1CCCCC1CCN1CCCCC1", "note": "(stereo not given)", "growth inhibition": "-39.5%"}
{"smiles": "O=c1cnc(=O)[nH][nH]1", "growth inhibition": "-18.1%"}
{"smiles": "COc1ccc(-n2nnnc2C2(Nc3ccccc3)CCN(Cc3ccccc3)CC2)cc1", "growth inhibition": "2.65%"}
